Screens: PubChem, National Center for Advancing Translational Sciences (NCATS)
Only some compounds are listed: those with a hit (about 7.5% of all), similar ones and a draw of the others.
B2AR arrestin: agonists driving beta-arrestin recruitment to human beta2-adrenergic receptor; P07550; beta-arrestin recruitment to beta2AR, cell-based reporter; Potency, µM (top dose mostly 46.1 µM), without a hit: at the highest dose activation, most hits filed as activators; 0.02% of 330,000 active; AID 492947;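 also: potency is read from the fitted curve at half-maximal effect; 0% = DMSO controls and full agonism = EC100 isoproterenol or metaproterenol; nearly all actives have a fitted effect of over 65% in size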
ELG1 DNA repair: inhibitors of ELG1-dependent DNA repair in HEK293T cells; HEK293T ELG1-luciferase reporter, luminescence, 16 h; DNA damage induced by 5-fluorouridine; Potency, µM (top dose mostly 46.1 µM), inactives show top-dose activity change, negative = inhibition, most hits filed as inhibitors; 2.3% of 330,000 active; AID 504467; also: potency is read from the fitted curve at half-maximal effect; nearly all actives have a fitted effect of over 55% in size
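HEK293T cells expressing luciferase-tagged ELG1 (2,000/well) received 5-Fluorouridine plus compound or DMSO for 16 hr at 37 °C. Luciferase was read by ONE-Glo luminescence after 30 min at room temperature.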
RORgamma inh: blocks mouse ROR gamma transcriptional activity; Drosophila S2 Gal4-RORgamma UAS-luciferase reporter, 20 h; Potency, µM (doses to about 53.6 µM), for inactives: at the highest dose activity change, negative = inhibition, most hits filed as inhibitors; AID 2551; 5.4% of 310,000 active; also: potency is read from the fitted curve at half-maximal effect; nearly all actives have a fitted effect of over 60% in size
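Using a luciferase readout, inhibitors were identified by reduced reporter activity in Drosophila cells coexpressing a copper-inducible Gal4–ROR gamma fusion and UAS-driven Photinus luciferase, incubated 20 hr after 700 uM copper sulfate.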
VP16 counter: counter-screen for ROR gamma inhibitors: Gal4-VP16 reporter | Drosophila S2 Gal4-VP16 UAS-luciferase, luminescence, 20 h | 3.5% of 310,000 active | AID 2546 | Potency, µM (doses to about 53.6 µM), inactives show at the top dose activity, negative = inhibition, actives largely listed as inhibitors;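 also: Gal4-VP16 expression switched on by copper sulfate through the metallothionein promoter; potency is read from the fitted curve at half-maximal effect; nearly all actives have a fitted effect of over 50% in size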
TSHR antag: blocks TSH signaling through the human TSH receptor; P16473; TSHR-expressing cells, TSH-stimulated cAMP HTRF, 2 h; stronger effect = lower value; activity change, negative = inhibition, % at 11.5 µM; 0.2% of 330,000 active; AID 504810;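 active = activity change below a set negative limit, meaning inhibition stronger than a set level, cut at about -70% in these data; inconclusive = activity change between two set negative limits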
Target sequence (P16473 whole entry, looked up): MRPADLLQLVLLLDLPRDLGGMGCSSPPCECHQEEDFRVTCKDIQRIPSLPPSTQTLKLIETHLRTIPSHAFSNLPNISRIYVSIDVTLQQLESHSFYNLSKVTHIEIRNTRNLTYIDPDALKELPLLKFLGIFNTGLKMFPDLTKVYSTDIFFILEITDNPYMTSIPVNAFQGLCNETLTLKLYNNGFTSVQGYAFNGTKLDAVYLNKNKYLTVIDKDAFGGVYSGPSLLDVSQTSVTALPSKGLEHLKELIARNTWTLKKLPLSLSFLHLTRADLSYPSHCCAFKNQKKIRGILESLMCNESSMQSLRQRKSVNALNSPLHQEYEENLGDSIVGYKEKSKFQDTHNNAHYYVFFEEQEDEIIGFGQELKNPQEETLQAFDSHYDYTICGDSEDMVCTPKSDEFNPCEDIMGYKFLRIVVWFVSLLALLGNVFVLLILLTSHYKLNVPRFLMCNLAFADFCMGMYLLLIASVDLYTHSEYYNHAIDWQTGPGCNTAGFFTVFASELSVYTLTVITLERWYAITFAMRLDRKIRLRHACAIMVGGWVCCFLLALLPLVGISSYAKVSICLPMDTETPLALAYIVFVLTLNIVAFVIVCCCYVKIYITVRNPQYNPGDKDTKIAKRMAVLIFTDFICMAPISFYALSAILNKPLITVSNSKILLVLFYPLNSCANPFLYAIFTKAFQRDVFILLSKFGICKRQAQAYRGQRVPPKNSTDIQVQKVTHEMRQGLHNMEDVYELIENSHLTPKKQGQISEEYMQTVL
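Cell-based HTRF cAMP assay; TSHR cells + compound, TSH EC80 (4nM final), 2 h, 37 deg C. Lysis with anti-cAMP cryptate and cAMP-d2, 30 min RT, read 665/620 nm.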
An asterisk follows results filed as active; ? = inconclusive; . = no result given; [ ] = dose if it differs, or a comment. Unless noted, calls follow the shape of the dose curve; as a rule, active = well fitted curve in the direction sought with a large enough effect; inconclusive = small, poorly fitted or top-dose-only effect, or another doubt; inactive = no such curve, though single readings can be large; an effect the other way counts as inactive or inconclusive. Unless noted, % is scaled to controls: 0 for no effect and ±100 for the full control effect.

SMILES	B2AR arrestin	ELG1 DNA repair	RORgamma inh	VP16 counter	TSHR antag
O=[N+]([O-])c1ccc(Sc2cccc[n+]2[O-])c2nonc12	1%	?	1µM*	1µM*	-91*
CCCC/C=C/C(NC(=O)c1cccs1)c1ccccc1 (centres undefined)	.	.	2%	?	.
CC(C)(C)OC(=O)[C@H](Cc1ccccc1)NC(=O)c1nc[nH]c1C(=O)N1CCc2ccccc2C1	-1%	-22%	?	?	-12
CC(=O)OCCCNc1cc(Sc2nc3ccccc3s2)c2nonc2c1[N+](=O)[O-]	0%	13%	3.5µM*	5µM*	-4
CCOc1ccccc1N(C(=O)c1ccccc1Cl)C1=NC(C)(C)CS1	0%	-7%	18µM*	5%	-8
O=C1NC[C@@H](Cc2cccc3ccccc23)N(CC2CCCCC2)C1=O	-1%	-5%	8%	-4%	6
COc1ccc(-c2csc3ncnc(NCCO)c23)cc1	0%	?	1%[1.91 µM]	-14%	12
CCOc1ccc2c(c1)C(c1ccccc1)=NNC(c1ccccc1)=N2	0%	13µM*	4%	3%	6
Cc1ccc2nc(C3CCCN3Cc3nc(CCC(C)C)no3)[nH]c2c1 (centres undefined)	-1%	?	7.1µM*	20µM*	15
Cc1ccc(/C=N/NC(=O)c2ccc3ccccc3c2)s1	-1%	12%	3.5µM*	5µM*	-13
Cc1c(C(=O)NCc2ccc3c(c2)OCO3)oc2ccc(S(=O)(=O)N3CCCCCC3)cc12	.	.	7%	-8%	.
COc1ccc(/C=C2\SC(=O)N(CC(=O)Nc3cccc(C)c3)C2=O)cc1O	0%	5%	?	18µM*	0
COc1ccc(/C=N/NS(=O)(=O)c2ccccc2)cc1OC	0%	18µM*	?	-23%	-1
COc1cccc(Nc2ncc3ncc(=O)n(C[C@H]4CCCO4)c3n2)c1	.	.	-33%	11µM*	.
Cc1ccnc(N2CCN(C(=O)CSc3nc4ccccc4nc3N3CCC(C)CC3)CC2)c1	0%	21µM*	41%	0%	-30
Cc1noc(C)c1S(=O)(=O)N(C)C[C@H]1Oc2ccc(NS(=O)(=O)c3ccccc3)cc2C(=O)N([C@H](C)CO)C[C@@H]1C	0%	?	.	.	23
NS(=O)(=O)c1ccc(Oc2ccc(S(N)(=O)=O)cc2)cc1	0%	-9%	22%	0%	-4
COc1ccc(CNc2ccc(C)cc2)cc1Br	0%	?	43%	-13%	-34
CC1(C)CC(=O)C2=C(C1)NC1=C(C(=O)c3ccccc31)C2c1ccccc1 (centres undefined)	-1%	26µM*	?	-11%	-14
CC[C@H](C)[C@H](NC(=O)[C@H](Cc1ccc(O)cc1)NC(=O)[C@H](Cc1cnc[nH]1)NC(=O)[C@H](CCCNC(=N)N)NC(=O)[C@H](CC(C)C)NC(=O)[C@H](C)NC(=O)[C@H](CO)NC(=O)[C@H](Cc1ccc(O)cc1)NC(=O)[C@H](Cc1ccc(O)cc1)NC(=O)[C@H](CCCNC(=N)N)NC(=O)[C@H](C)NC(=O)[C@H](CCSC)NC(=O)[C@H](CC(=O)O)NC(=O)[C@H](CCC(=O)O)NC(=O)[C@H](C)NC(=O)[C@@H]1CCCN1C(=O)[C@H](C)NC(=O)[C@H](CC(=O)O)NC(=O)[C@H](CCC(=O)O)NC(=O)CNC(=O)[C@@H]1CCCN1C(=O)[C@H](CC(N)=O)NC(=O)[C@H](CC(=O)O)NC(=O)[C@@H]1CCCN1C(=O)[C@H](CCCCN)NC(=O)[C@H](CO)NC(=O)[C@@H]1CCCN1C(=O)[C@@H](N)Cc1ccc(O)cc1)C(=O)N[C@@H](CC(N)=O)C(=O)N[C@@H](CC(C)C)C(=O)N[C@H](C(=O)N[C@H](C(=O)N[C@@H](CCCNC(=N)N)C(=O)N[C@@H](CCC(N)=O)C(=O)N[C@@H](CCCNC(=N)N)C(=O)N[C@@H](Cc1ccc(O)cc1)C(N)=O)[C@@H](C)O)[C@@H](C)CC	.	.	18%	1%	.
CCOc1ccccc1N1CN(C2CCCCC2)CNC1=S	0%	-7%	3.2µM*	14µM*	2
CCNc1ncc2nc(-c3ccc(F)cc3)c(=O)n(-c3ccc(OC)cc3)c2n1	.	.	-22%	-11%	.
CC(C)C[C@H](NC(=O)c1[nH]cnc1C(=O)N[C@@H](C)C(=O)OC(C)(C)C)C(=O)OCc1ccccc1	-1%	-14%	16µM*	?	-9
COc1cc(-n2c(-c3ccccc3)n[nH]c2=S)c(OC)cc1Cl	0%	-21%	5µM*	-8%	-2
Cc1c(NC(=O)COC(=O)c2cc(-c3ccc(-c4ccccc4)cc3)nc3ccccc23)c(=O)n(-c2ccccc2)n1C	0%	?	-11%	-26%	-11
SMILES	B2AR arrestin	ELG1 DNA repair	RORgamma inh	VP16 counter	TSHR antag
Oc1cc(NCCc2cccnc2)cc2cccnc12	0%	23µM*	.	.	6
O=C(NCC1CCN(c2ccc(S(=O)(=O)N3CCOCC3)cc2)CC1)Nc1ccccc1F	0%	-21%	6%	-16%	2
C=C(NC(=O)C(=C)NC(=O)c1csc(C2=NC3c4csc(n4)C4NC(=O)c5csc(n5)C([C@@](C)(O)C(C)O)NC(=O)C5CSC(=N5)/C(=C\C)NC(=O)C(C(C)O)NC(=O)c5csc(n5)[C@]3(CC2)NC(=O)C(C)NC(=O)C(=C)NC(=O)C(C)NC(=O)C(C(C)CC)NC2C=Cc3c(C(C)O)cc(nc3C2O)C(=O)OC4C)n1)C(N)=O (some centres undefined)	9%	5.2µM*	.	.	-12
N#CC1=C(N)Oc2c(ccc3cccnc23)C1c1ccccc1 (centres undefined)	0%	13µM*	-25%	-4%	-10
CCOc1cccc(CN2CCC(n3nccc3NC(=O)C3CC3)CC2)c1O	0%	-4%	-3%	7%	15
S=c1[nH]nc(COc2ccc(Cl)cc2Cl)n1-c1ccccc1	0%	-11%	-33%[1.91 µM]	3.5µM*	11
CC1OC(OC2CCC3(C)C(CCC4C3CC(O)C3(C)C(C5=CC(=O)OC5)CCC43O)C2)CC(O)C1OC1CC(O)C(OC2CC(O)C(OC3OC(CO)C(O)C(O)C3O)C(C)O2)C(C)O1 (centres undefined)	.	.	-10%	8%	.
CCCC1=NN(C(=O)Cc2ccc([N+](=O)[O-])cc2)C(O)(C(F)(F)F)C1 (centres undefined)	0%	-9%	20µM*	?	-2
CNC(=O)/C=C/c1cc(C(=O)c2ccc(Cl)cc2Cl)cn1C	0%	-5%	0%	-1%	2
CC(C)(C)c1cc(OC(=O)C2CCCC2)ccc1O	0%	-33%	?	11µM*	1
CSc1nc(N)c2ncn([C@@H]3O[C@H](COP(=O)(O)OP(=O)(O)OP(=O)(O)O)[C@@H](O)[C@H]3O)c2n1	.	.	.	.	8
O=C(Nc1ncc(Cc2ccccc2Cl)s1)c1ccc(-c2cccc([N+](=O)[O-])c2)o1	0%	13µM*	5µM*	?	-20
O=C(Cc1csc(Nc2nc(=S)[nH]c3ccccc23)n1)NCc1ccc(Cl)cc1	0%	10%	3.5µM*	10µM*	3
O=S(=O)(c1ccc2c(c1)OCCO2)C1CCC(O)CC1 (centres undefined)	0%	.	.	.	-2
O=C(Nc1ccccc1)O/N=C(\c1ccccc1)c1ccccn1	0%	?	11µM*	-7%	7
CCNC(=S)NNC(=O)c1csc2c1CCCC2	0%	-4%	3.2µM*	-24%	29
COC(=O)c1ccc(NC(=O)COc2ccc([N+](=O)[O-])cc2)cc1	-1%	?	-44%	10µM*	15
CC1(C)Cc2ccccc2-c2nnc(-c3ccc4ccccc4n3)n21	3%	-19%	-27%	-1%	19
CCN1CCN(c2nc(-c3ccncc3)nc3ccccc23)CC1	0%	0%	-26%	-6%	3
O=C(Nc1nnc(-c2ccc3c(c2)CCCC3)o1)C1CCCCC1	0%	15%	?	-2%	-3
CC(C)=CCC1(CC=C(C)C)C(=O)C(C(=O)c2ccccc2)=C2OC(C)(C)CCC2(CC=C(C)C)C1=O (centres undefined)	.	.	-3%[10 µM]	1%[10 µM]	.
CN(C)CCNC(=S)Nc1ccc(Cl)cc1	0%	18%	2%	-3%[0.365 µM]	-4
FC(F)(F)c1cccc(NC(=S)NC2CCCC2)c1	0%	-14%	5µM*	8.9µM*	5
COc1cccc(/C=C2/SC(=S)N(CC(=O)NNC(=O)c3ccccc3OC)C2=O)c1	-1%	-1%	10µM*	?	-2
Cc1ccc(-c2nc(CS(=O)(=O)CC(=O)NCCCN(Cc3ccccc3)C(C)C)c(C)o2)cc1	0%	-4%	10%	6%	5
CCOC(=O)C(=Cc1ccc(OCc2ccc([N+](=O)[O-])cc2)c(OC)c1)C(=O)OCC	0%	18µM*	14µM*	?	-31
